Screening data deposited in PubChem by National Center for Advancing Translational Sciences (NCATS).
DT40 TDP1 no CPT: qHTS for Inhibitors of human tyrosyl-DNA phosphodiesterase 1 (TDP1): qHTS in cells in absence of CPT; 420,000 compounds, 15% hits; DT40 Tdp1-/- hTDP1 cells, no CPT, ATP luminescence, 48 h; Potency, µM (top dose mostly 46.2 µM), actives largely listed as inhibitors; note: nearly all actives have a fitted effect of over 55% in size
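DT40 Tdp1-/-;hTDP1 cells, no CPT (DMSO vehicle only), 400 cells/well; compounds pin-transferred; ≥48 hr, 37 °C; CellTiter-Glo 30 min RT dark, luminescence read.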
ELG1 repair inh: ELG1-dependent DNA repair inhibition | HEK293T ELG1-luciferase reporter, luminescence, 16 h; DNA damage induced by 5-fluorouridine | Potency, µM (titrated, usually from 46.1 µM), usual class: inhibitors | 330,000 compounds, 2.3% hits; note: nearly all actives have a fitted effect of over 55% in size
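5-Fluorouridine DNA damage + compound/DMSO, 2,000 cells/well, 16 h, 37 °C/5% CO2. ONE-Glo, 30 min RT, luminescence. Readout = decrease in reporter signal.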
RORgamma inh: blocks mouse ROR gamma transcriptional activity. P51450. Drosophila S2 Gal4-RORgamma UAS-luciferase reporter, 20 h. Potency, µM (titrated, usually from 53.6 µM), usual class: inhibitors. 310,000 compounds, 5.4% hits. AID 2551; note: nearly all actives have a fitted effect of over 60% in size
Target sequence (P51450 whole entry, looked up, the tested form may be a part): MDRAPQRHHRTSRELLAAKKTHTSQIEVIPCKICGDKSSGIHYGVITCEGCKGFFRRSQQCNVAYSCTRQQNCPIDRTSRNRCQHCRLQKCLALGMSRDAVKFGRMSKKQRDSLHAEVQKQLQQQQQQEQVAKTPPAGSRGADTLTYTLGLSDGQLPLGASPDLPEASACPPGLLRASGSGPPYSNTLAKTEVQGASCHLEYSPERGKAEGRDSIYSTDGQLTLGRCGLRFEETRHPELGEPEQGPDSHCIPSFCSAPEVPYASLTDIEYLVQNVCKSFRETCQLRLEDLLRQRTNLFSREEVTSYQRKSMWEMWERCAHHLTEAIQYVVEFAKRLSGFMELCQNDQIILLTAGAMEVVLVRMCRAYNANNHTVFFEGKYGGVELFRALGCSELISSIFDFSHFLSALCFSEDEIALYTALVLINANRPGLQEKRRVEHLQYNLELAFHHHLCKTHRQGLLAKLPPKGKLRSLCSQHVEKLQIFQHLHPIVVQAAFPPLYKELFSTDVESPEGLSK
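Compounds are pin-transferred onto Drosophila Schneider cells expressing a copper-inducible Gal4–ROR gamma transactivation domain fusion. After 1 hr, copper sulfate is added to 700 uM final; luciferase is read 20 hr later.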
TDP1 cell CPT: DT40-hTDP1 cell growth loss with CPT. 420,000 compounds, 12% hits. Potency, µM (series often up to 46.2 µM), most hits filed as inhibitors. chicken DT40 Tdp1-/-;hTDP1 cells + 20 nM CPT, ATP luminescence, 48 h. AID 686979; note: nearly all actives have a fitted effect of over 55% in size
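Cell growth measured by CellTiter-Glo luminescence after a minimum 48 h, 37 C compound exposure with 20 nM CPT in Tdp1-knockout DT40 cells stably expressing hTDP1, seeded 400/well; qHTS titration format.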
IL1B secr inh: inflammasome signaling inhibition, IL-1 beta readout; THP-1 LPS/ATP IL-1B secretion, AlphaLISA, 16 h; hits give low values; AID 743279; activity change, % at 57.5 µM; 360,000 compounds, 4.7% hits; in the data active = activity change below about -50%; inconclusive = mostly about -30% to -49%
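THP-1 cells pretreated 1 hr with compounds (up to 57.5 uM final), then stimulated with LPS (250 ng/mL final) plus ATP (1.25 mM final); secreted IL-1B measured by AlphaLISA after 16 hr, decreased signal indicating inhibition.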
VP16 counter: inhibits Gal4-VP16 luciferase reporter, ROR gamma counter-screen; Drosophila S2 Gal4-VP16 UAS-luciferase, luminescence, 20 h; Potency, µM (series often up to 53.6 µM), most hits filed as inhibitors; 310,000 compounds, 3.5% hits;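 note: Gal4-VP16 expression switched on by copper sulfate through the metallothionein promoter; nearly all actives have a fitted effect of over 50% in size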
Numbers stand for hits; – = inactive; ? = inconclusive; · = not tested or not shown; [ ] = dose if it differs, or a comment. Hits are enriched below; roughly 21% of the tested compounds scored in any of these assays. Unless noted, calls come from the whole dose curve; as a rule, active = well fitted curve in the direction sought with a large enough effect; inconclusive = small, poorly fitted or top-dose-only effect, or another doubt; inactive = no such curve, though single readings can be large; an effect the other way counts as inactive or inconclusive.

SMILES	DT40 TDP1 no CPT	ELG1 repair inh	RORgamma inh	TDP1 cell CPT	IL1B secr inh	VP16 counter
CCCCN(C)CCCNC(=O)C1CCN(c2nc3ccc(CC)cc3s2)CC1	5.8µM	·	·	6.5µM	·	·
C=CCn1c(SCC#N)nnc1-c1ccc2ncccc2c1	–	?	–	–	–	–
O=C1ON=C(c2ccccc2)/C1=C/c1ccco1	?	?	–	?	–	–
O=C(CSc1nnnn1-c1cccc2ccccc12)Nc1ccc(C(=O)O)cc1	–	–	–	–	–	–
Cc1ccc(C(NC(=O)c2ccccc2)C(Cl)(Cl)Cl)cc1 (stereo unspecified)	20.6µM	–	?	14.6µM	–	–
CCN(CC)C(=O)C1=C(C)N(Cc2ccc(C(C)(C)C)cc2)C(=O)C(CC(=O)NC2CCCC2)C1 (stereo unspecified)	–	·	·	?	–	·
O=C(NNC(=O)C12CC3CC(CC(C3)C1)C2)c1ccccc1F	–	–	–	–	–	–
COCCOc1nc2c(c(=O)n(C)c(=O)n2C)n1Cc1cccc(OC)c1	7.3µM	?	?	8.2µM	–	?
CCC(C)[C@H](NC(=O)c1cc2cc(Cl)ccc2n1C)C(=O)N1CCC[C@H]1C(=O)O (stereo partly specified)	–	–	–	–	–	–
COc1cc(C(=O)NC2CCCCC2)ccc1OCc1ccc(Cl)cc1Cl	–	–	–	–	–	–
Cc1ccc2nc(N(Cc3cccnc3)C(=O)CCS(=O)(=O)c3ccccc3)sc2c1	16µM	·	·	?	·	·
COc1ccc(/C=C/C(=O)N2CCN(c3ccccn3)CC2)cc1	–	?	–	–	–	–
CNc1sc(C(=O)c2ccc(F)cc2)c(N)c1-c1nc2ccccc2s1	7.3µM	?	10µM	5.2µM	–	?
Cc1noc(C)c1C(=O)N1CCC2(CCCN(C(=O)Nc3cccc(C#N)c3)C2)CC1	–	·	–	–	·	–
c1cc(Nc2ncnc3sc4c(c23)CCC4)ccn1	?	–	–	?	–	–
Cc1cccc(C)c1C(=NCCCN(C)C)c1ccccc1	–	–	–	–	–	–
CN(C)N=C1c2cc(S(=O)(=O)N(C)C)ccc2-c2ccc(S(=O)(=O)N(C)C)cc21	2.91µM	–	–	4.61µM	–	–
CCOc1ccc(-c2nnc(NC(=O)Cc3cc(OC)c(OC)c(OC)c3)o2)cc1	–	?	11µM	–	–	?
Cc1cc(O)c(C(c2cccc(F)c2)N2CCN(c3ccccc3)CC2)c(=O)n1Cc1ccco1 (stereo unspecified)	–	·	·	–	·	·
CCOc1cccc(C(=O)NC(=S)Nc2ccccc2)c1	?	?	4.47µM	?	–	?
Cc1ccc(-c2nc(=S)c3c(n2Cc2ccco2)CC(C)(C)OC3)cc1	23µM	–	2.8µM	16µM	–	16µM
Cc1cccc(C2c3[nH]c4ccccc4c3CCN2C(=O)c2cc(CC(C)C)[nH]c(=O)n2)n1 (stereo unspecified)	?	–	13µM	?	–	?
CC(C)NC(=O)C1(C)CCCN1Cc1ccccc1 (stereo unspecified)	?	·	·	–	–	·
CCCN(CC1CC1)C(=O)COC(=O)c1oc2ccc(OCC)cc2c1C	6.5µM	?	·	–	–	·
COc1ccccc1NC(=O)CSc1oc(-c2ccccc2)nc1S(=O)(=O)c1ccc(C)cc1	21µM	·	·	18µM	·	·
SMILES	DT40 TDP1 no CPT	ELG1 repair inh	RORgamma inh	TDP1 cell CPT	IL1B secr inh	VP16 counter
CC(=O)OC[C@@H]1O[C@H](C/C=N\OC[C@@H](O)[C@H]2O[C@H]3OC(C)(C)O[C@H]3[C@@H]2O)C=C[C@@H]1OC(C)=O	·	·	–[10 µM]	·	·	–[10 µM]
Cc1ccccc1NC(=O)c1cc2sccc2n1Cc1ccc(F)cc1	25.9µM	·	·	?	·	·
CS(=O)(=O)c1ccc(-c2sc3ccccc3c2C#CCCO)cc1	?	?	·	16µM	–	·
COc1ccc(-c2csc(NC(=S)NC(=O)c3ccc(S(=O)(=O)N(C)C)cc3)n2)cc1OC	?	–	2.82µM	?	–	?
Cc1ccc(S(=O)(=O)Nc2ccc3c(c2)CC(=O)N([C@H](C)CO)C[C@H](C)[C@H](CN(C)Cc2ccc4c(c2)OCO4)O3)cc1	18µM	–	·	21µM	–	·
Cc1[nH]c(=O)[nH]c1C(=O)CCCCC(=O)OCC(=O)Nc1ccccn1	–	–	–	–	-114	–
CCOc1ccccc1NS(=O)(=O)c1ccc2oc(=O)ccc2c1	?	–	–	–	–	–
Cc1ccc(NC(=O)c2ccc(N(Cc3ccccc3)S(C)(=O)=O)cc2)cc1	12µM	·	·	?	·	·
CCc1ccc(NC(=O)Cn2ccn(-c3ccc(OC)cc3)c(=O)c2=O)cc1	–	·	·	–	·	·
CCOc1ncccc1C(=O)Nc1cc(S(=O)(=O)N2CCCCC2)ccc1C	–	–	·	?	–	·
COc1ccccc1C1c2ccc3ccccc3c2Oc2ncn(CCN(C)C)c(=N)c21 (stereo unspecified)	16µM	?	10µM	?	-98	–
CCN(CC)S(=O)(=O)c1cc(NC(=O)C(C)N2CCN(Cc3ccc4c(c3)OCO4)CC2)ccc1C (stereo unspecified)	5.2µM	?	–	7.3µM	–	–
CCC(=O)Nc1nnc(-c2ccc(OC)cc2)o1	–	?	?	–	–	11µM
OC[C@@H]1CN(Cc2ccncc2)C[C@H](n2cnc3c(N4CCOCC4)ncnc32)O1	?	·	·	?	–	·
Cc1cc(C)cc(-n2nnc(-c3nsc(NC(=O)c4ccccc4Cl)n3)c2C)c1	?	·	·	–	·	·
COc1ccc(OC)c(CCNC(=O)c2cc3c(=O)n(C)c4ccccc4c3n2C)c1	23µM	·	·	?	·	·
CCc1ccc(-n2nc(CO)c(C(=O)NCCOC)n2)cc1	–	·	·	–	·	·
CCn1c2ccccc2c2cc(NC(=O)COc3ccc(C)c(C)c3)ccc21	–	·	·	–	·	·
CCOC(=O)C1CCN(c2ncnc3c2nc2n3CCCCC2)CC1	–	·	·	–	·	·
O=C(NCc1ccc2c(c1)OCO2)NC12CC3CC(CC(C3)C1)C2	18µM	–	–	21µM	–	–
CCOC(=O)[C@H]1[C@H]2COc3ccc(C)cc3[C@@H]2N2C(=O)CN(Cc3ccccc3)C(=O)[C@@]12C	?	–	·	?	?	·
COc1ccccc1-c1c(C(F)(F)F)oc2cc(OC(=O)c3cccc([N+](=O)[O-])c3C)ccc2c1=O	23µM	–	?	21µM	–	–
Cc1cccc(Oc2ccc(NC(=O)CCC(=O)OCC(=O)c3ccc(Br)cc3)cc2)c1C	12µM	·	·	13µM	·	·
COC(=O)c1ccc2c(c1O)C(=O)c1ccccc1C2=O	21µM	?	?	23µM	?	–
CS(=O)(=O)N(Cc1ccccc1)c1ccc(C(=O)Nc2cccc(Cl)c2)cc1	15µM	·	·	?	·	·
